# FMDV antiviral = High Throughput Screening for Foot and Mouth Disease Virus Antivirals; AID 1159524, 2015; actives 1.2% (n = 410,000); FMDV antiviral cell-based qHTS; Potency, µM (top dose mostly 57.9 µM), for inactives: at the top dose activity change, negative = inhibition, actives largely listed as inhibitors; calls by dose curve; tested in HEK293T cells; further: read-out not given here; potency means the concentration at half of the fitted maximal effect; nearly all actives have a fitted effect of over 45% in size
# HCMV inh = qHTS Assay for inhibitors of the human cytomegalovirus (HCMV); HFF cells, HCMV-luciferase reporter, 72 h; hits give low values; activity change, negative = inhibition, % at 57.5 µM; actives 4.5% (n = 410,000); in the data active means activity change below about -60%; inconclusive means no clear call, values can overlap the other calls; inactive means above about -39%
#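 Human foreskin fibroblasts infected with luciferase-reporter HCMV at MOI 1 PFU/cell, compounds at two doses. Luciferase measured 72 h post infection; normalized to buffer-only basal and Salinomycin (10uM) controls.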
# MARV entry inh = qHTS for inhibitors of binding or entry into cells for Marburg Virus | Marburg virus pseudotyped entry inhibition, cell reporter | Potency, µM (highest dose often 37.8 µM), inactives show at the top dose activity change, negative = inhibition, most hits filed as inhibitors | actives 1.8% (n = 300,000) | AID 540276, 2011; calls by dose curve; tested in HEK293 cells; further: potency means the concentration at half of the fitted maximal effect
# LASV entry inh = qHTS for Inhibitors of binding or entry into cells for Lassa Virus; Lassa virus pseudotype entry inhibition, cell reporter; Potency, µM (highest dose often 37.9 µM), for the others: top-dose activity change, negative = inhibition, most hits filed as inhibitors; actives 1.2% (n = 300,000); calls by dose curve; tested in HEK293 cells; further: potency means the concentration at half of the fitted maximal effect; nearly all actives have a fitted effect of over 50% in size
# HCV inh = qHTS Assay for Inhibitors of Hepatitis C Virus (HCV) | Huh7.5.1 HCVcc-Cre infection, luciferase reporter, 44 h | Potency, µM (doses to about 41.8 µM), for the others: top-dose activity change, negative = inhibition, usual class: inhibitors | actives 3.4% (n = 340,000); active means well fitted inhibition curve with a large enough effect; inconclusive means small, poorly fitted or top-dose-only effect, or another doubt; inactive means no such curve, though single readings can be large or run the other way; further: potency means the concentration at half of the fitted maximal effect
#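 After 44 h co-culture of compound, cells and HCVcc-Cre (~0.5 moi), substrate is added for 15 min at room temperature and luciferase measured over 15 sec. Cells were seeded at 1,000/well and pre-cultured 4 h.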
# * marks the source's active call; other numbers are inactive results; ? = inconclusive; nt = not tested or not shown; + = active, no number; [ ] = dose if it differs, or a comment. A selection: hits, their analogues and other compounds. The true share with any hit is near 7.9%. On the % scale 0 is the no-effect control and ±100 the full control effect.
SMILES,FMDV antiviral,HCMV inh,MARV entry inh,LASV entry inh,HCV inh
COC(=O)Nc1ccc(S(=O)(=O)N2CCC(Cc3ccccc3)CC2)cc1,-25%,-6,?,21µM*,-20%
Oc1ccc(N=Nc2n[nH]c(-c3ccc(Br)cc3)n2)cc1,18%,-88*,?,?,12%
O=C(/C=C/c1ccco1)Nc1ccc(S(=O)(=O)N2CCOCC2)cc1,5%,-18,4%,-15%,3.5µM*
Cc1[nH]c2ccccc2c1C1(O)C(=O)N(Cc2ccc(Cl)cc2)c2ccccc21 (configuration not stated),-24%,-99*,10%[46.1 µM],?,nt
CCN(c1ccccc1)S(=O)(=O)c1cccc(C(=O)NCC(c2cccs2)N2CCOCC2)c1 (configuration not stated),-25%,-29,-51%,?,?
O=C(CNCCc1ccccc1)Nc1ccc(C(=O)N2CCCCC2)cc1,16%,?,11%[46.1 µM],2%[46.1 µM],17%
COc1cccc(CN2CCN(S(=O)(=O)c3ccc(Cl)s3)CC2)c1,-12%,26,?,3%,1%
Cc1ccc2c(c1)c(=O)c1ccccc1n2CCCC(=O)Nc1ccc(F)cc1F,-10%,4,nt,3%[46.1 µM],nt
CC(=NNc1nc2ccccc2o1)c1ncccn1,-4%,-77*,0.4µM*,0.89µM*,3.5µM*
Cc1ccc(CS(=O)(=O)Cc2ccc(C(=O)NCc3cccs3)o2)cc1,-23%,-89*,?,?,-4%
CNc1nc(Nc2ccc(C)cc2C)c2sccc2n1,?,-63*,nt,nt,nt
O=C(Cn1cc(COc2ccc(Cl)c(Cl)c2)nn1)NS(=O)(=O)c1ccccc1OC(F)(F)F,-8%,-23,nt,nt,nt
COc1cc(-c2nc(-c3ccccc3)c(-c3ccc(Br)cc3)[nH]2)cc(OC)c1O,5%,3,?,?,nt
O=c1cc(O)c2c(=O)n(-c3ccccc3)c3c(c2o1)CCCCC3,-7%,-1,0%,10%,-8%
Cc1ccc(NC(=O)c2nc(S(=O)(=O)Cc3ccccc3C)ncc2Cl)cc1C,40µM*,-98*,?,?,?
O=C(CN1c2cccc3cccc(c23)S1(=O)=O)NCc1ccccc1Cl,-16%,15,nt,nt,nt
CCOC(=O)c1c(-c2ccc(C)cc2)csc1NC(=O)CCN1CC(C)OC(C)C1 (configuration not stated),28µM*,1,?,?,-27%
Cc1cc2nc(-c3cc4ccccc4[nH]3)c(=O)n(/C=C(/c3ccccc3)n3c(=O)[nH]c4ccccc43)c2cc1C,nt,10,nt,nt,nt
Cc1cc(C)c(NC(=O)CNC(=O)c2cc(C3CC3)nn2-c2ccccc2)c(C)c1,-7%,-26,nt,nt,-15%
Cc1ccc(Sc2c([N+](=O)[O-])c(=O)n(C)c3ccccc23)cc1,22µM*,-20,nt,nt,?
O=C(Nc1ccccc1)N1CCN(C(=O)c2nsc3ccccc23)CC1,0%,+,nt,7%[46.1 µM],nt
N#CC(c1cccc(Cl)c1)c1ccc2c(C(F)(F)F)cc(C(F)(F)F)nc2n1 (configuration not stated),5µM*,-104*,?,2.2µM*,2.8µM*
CCOC(=O)C(C)NC(=O)Cn1ncc2c(=O)oc3ccc(C)cc3c21 (configuration not stated),-24%,7,nt,nt,12%
COc1ccc(C2CC(c3ccccc3)=NN2c2ccc(N)cc2)cc1 (configuration not stated),40µM*,19,?,?,-11%
Cc1c(C(N)=O)c(-c2ccccc2)nn1-c1ccccc1,-11%,-13,24%,21%,-7%
SMILES,FMDV antiviral,HCMV inh,MARV entry inh,LASV entry inh,HCV inh
CCOc1ccc(C(=O)Nc2ccc(N3CCN(C(C)=O)CC3)cc2)cc1[N+](=O)[O-],-25%,-33,nt,nt,-18%
CCOC(=O)c1sc2nc(C)nc(SC(C)C(=O)N(C)c3ccccc3)c2c1C (configuration not stated),-17%,-64*,?,?,?
Cc1c(NC(=O)/C(C#N)=C/c2ccc(-c3cc(Cl)ccc3Cl)o2)c(=O)n(-c2ccccc2)n1C,-12%,?,5%,17%,?
O=S(=O)(c1ccc2[nH]c3c(c2c1)CCCC3)N1CCN(c2cccc(C(F)(F)F)c2)CC1,-16%,-13,nt,?,nt
COc1ccc(-c2nc(NC(=O)c3c(C)noc3C)sc2C)cc1,?,-61*,-23%,?,?
CCOC(=O)c1ccc(NC(=S)N(CCCN2CCN(CC)CC2)Cc2ccco2)cc1,-6%,-35,?,?,?
O=C(CCc1ccc(S(=O)(=O)N2CCOCC2)cc1)Nc1nc(COc2ccccc2)cs1,14µM*,-93*,21µM*,-20%,?
CCOc1ccccc1Nc1cc(C)nc2ccc(C)cc12,?,?,?,?,6.3µM*
CCOC(=O)c1c(NC(=O)CCN2CCOCC2)sc(C)c1-c1ccccc1,?,-30,?,3.2µM*,25µM*
Cc1c(C(=O)NCCN2CCC(c3ccccc3)CC2)cnn1-c1nccc(-c2cccs2)n1,-10%,nt,nt,nt,nt
Cc1ccc(OCC(=O)Nc2ccc(N3CCN(C(=O)c4ccco4)CC3)cc2)cc1C,14µM*,?,?,-20%,-23%
NC(=O)c1nsc(C(=O)N(Cc2cccnc2)C(C(=O)NCc2ccc(F)cc2)c2ccc(F)cc2)c1N (configuration not stated),?,-9,?,?,-27%
CC(C)(C)NC(=O)CSc1ncnc2c1nnn2Cc1ccccc1Cl,?,32,?,18µM*,?
NC(=O)c1sc2nc3c(c(-c4cccs4)c2c1N)CCCCC3,?,-86*,-6%,4%,-3%
COc1ccc(-n2ncc(C(C)NS(=O)(=O)c3cc(C)sc3C)c2C)cc1 (configuration not stated),-2%,-26,nt,nt,nt
O=C(CSc1nnc(-c2cccnc2)o1)Nc1ccc(Br)cc1,-6%,-10,2%[46.1 µM],11%,12%
Cc1ccc(S(=O)(=O)N2[C@@H](CO)CO[C@H]2CC(=O)OCc2ccccc2)cc1,0%,-11,nt,nt,nt
Cc1sc2ncnc(Sc3ccccc3C(=O)Nc3ccc(C#N)cc3)c2c1C,14%,?,?,?,25µM*
COc1ccc(/C=C/C(=O)NCCCN2CCCC2)cc1,-10%,-103*,nt,nt,-8%
CC(=O)OC[C@H]1O[C@H](CC=NO[C@@H](C)c2cc(-c3c(C)cc(C)cc3C)no2)C=C[C@@H]1OC(C)=O,nt,nt,-3%[14.2 µM],nt,nt
Cc1cccc(-n2ncc3c2CCCC3NC(=O)c2ccc[n+]([O-])c2)c1C (configuration not stated),-26%,?,nt,nt,13µM*
CN(C)S(=O)(=O)c1cc(NC(=O)CN2CCN(c3ccc(O)cc3)CC2)ccc1Cl,-8%,6,?,?,1%
CCCCc1c(-c2ccc(F)cc2)ncn1CCc1ccccc1OC,25µM*,-62*,nt,nt,nt
CCCCCCC(C)(C)c1ccc([C@@H]2C[C@H](O)CC[C@@H]2CCCO)c(O)c1,?,nt,13µM*,nt,nt

# Assay outcomes from PubChem.
